From PubChem BioAssay
Sampled rows, rich in hits. Any-hit rate of the full collection: about 4.1%.
Autofluor counter – flagged as autofluorescent in microsphere protease counterscreen. compound autofluorescence counterscreen, microsphere flow cytometry; active compounds read high. fluorescence intensity (no concentration beside the values). 360,000 compounds, 3.1% hits. AID 624483; in the data active = fluorescence intensity above about 16000; inconclusive = no clear call, values can overlap the other calls
BoNT-A LC inh2 – BoNT/A light chain protease inhibitors, primary screen, biochemical, flow cytometry, MLPCN library | Botulinum neurotoxin type A light chain protease (Clostridium botulinum A str. ATCC 3502) | inhibition, % at 10 µM | 360,000 compounds, 0.17% hits | multiplex microsphere protease substrate cleavage | AID 588499, 2011
BoNT-F LC inh – BoNT/F light chain protease inhibitors, primary screen, biochemical, flow cytometry, MLPCN library | Botulinum neurotoxin type F light chain protease (Clostridium botulinum) | inhibition, % at 10 µM | Multiplex microsphere protease cleavage assay | 360,000 compounds, 0.22% hits; in the data active = inhibition above about 35%, passing the limit was not always enough; inconclusive = no clear call, values can overlap the other calls
MazF activator – activators of E. coli MazEF toxin-antitoxin RNase, primary screen, biochemical, fluorescence, uHTS | Endoribonuclease toxin MazF (Escherichia coli (strain K12)), P0AE70 | FAM/BHQ RNA-DNA oligo cleavage fluorescence, 5 h | activation, % at 20 µM | 350,000 compounds, 0.32% hits | AID 504720, 2011; in the data active = activation above about 50%
VHR inh abs – VHR1 phosphatase inhibitors, primary screen, biochemical, absorbance, uHTS. inhibition, % at 13.3 µM. Dual specificity protein phosphatase 3 (Homo sapiens), P51452. recombinant VHR phosphatase, pNPP absorbance. 290,000 compounds, 0.52% hits; in the data active = inhibition above about 50%
Anthrax LF prot – Bacillus anthracis LF protease inhibitors, primary screen, biochemical, multiplex microsphere, MLPCN library. inhibition, % at 10 µM. AID 588501, 2011. multiplex microsphere protease cleavage assay. 360,000 compounds, 0.12% hits
Numbers stand for hits; 0 = inactive; ? = inconclusive; - = no result given. Cut-off read from the data, not from the text of the source, unless noted: active = inhibition above about 30%; inconclusive = no clear call, values can overlap the other calls; inactive = below that.

SMILES | Autofluor counter | BoNT-A LC inh2 | BoNT-F LC inh | MazF activator | VHR inh abs | Anthrax LF prot
O=C(CCn1c(=O)c2sccc2n(CC(=O)OCc2ccccc2)c1=O)NCc1ccco1 | 0 | 0 | 0 | 0 | 0 | 0
Cc1noc(C)c1C(=O)Nc1nc2ccc(Cl)cc2s1 | 0 | 0 | 0 | 0 | 0 | 0
COc1ccccc1NC(=O)Cc1csc(NC(=S)Nc2ccc(C)cc2)n1 | 16561 | 0 | 0 | 0 | 0 | 0
COc1ccc(CN(Cc2cc3cc(OC)c(OC)cc3[nH]c2=O)C(=O)NC2CCCCC2)cc1 | 22119 | 0 | 0 | 0 | 0 | 0
CCCc1nc2scc(-c3ccccc3)c2c(=O)n1N | 23965 | 0 | 0 | 0 | 0 | 0
CCOC(=O)CNc1c(-c2ccc(O)cc2)nc2ccc(Cl)cn12 | 23767 | 0 | 0 | 0 | 0 | 0
NS(=O)(=O)c1ccc(-c2ccc(/C=C3\SC(=S)N(C4CCS(=O)(=O)C4)C3=O)o2)cc1 (stereo not drawn) | 0 | 65 | 0 | 0 | 0 | 46
COCCCNC(=O)c1c(N)n(-c2cccc(S(N)(=O)=O)c2)c2nc3ccccc3nc12 | 0 | 0 | 0 | 0 | 0 | 0
Cc1ccc(C)c(NC(=O)CNS(=O)(=O)c2ccccc2)c1 | 16924 | ? | 0 | 0 | 0 | 0
COc1cc(OC)c(C2CC(=O)N3CN(C)CSC3=C2C#N)cc1OC (stereo not drawn) | 0 | 0 | 0 | 0 | 0 | 0
Cc1cc(NC(=O)CSc2nnc(CNc3ccc(F)cc3)n2C2CCCCC2)no1 | 23158 | 0 | 0 | 0 | 0 | 0
CCOCC(O)CS(=O)(=O)c1ccccn1 (stereo not drawn) | 23197 | ? | 0 | 0 | 0 | 0
COc1cccc(/C=C2\Oc3cc(OCC(=O)N4CCC[C@H]4C(=O)O)ccc3C2=O)c1 | 0 | 0 | 0 | 0 | 0 | 0
COc1ccc(NC(=O)Nc2ccccc2F)cc1 | 0 | 0 | 0 | 0 | 0 | 0
CCOC(=O)C1=C(C)Nc2ncnn2C1/C=C/c1ccccc1 (stereo not drawn) | 20063 | 0 | 0 | 0 | 0 | 0
CCCc1cn(S(=O)(=O)c2ccc(OC)cc2OC)nc1N | 17146 | 0 | 0 | 0 | 0 | 0
CC(C)CNC(=O)C(=O)N/N=C/c1cccs1 | 18172 | 0 | 0 | 0 | 0 | 0
Cn1c(=O)c2c(nc(SCC(=O)NC34CC5CC(CC(C5)C3)C4)n2C)n(C)c1=O | 23851 | 0 | 0 | 0 | 0 | 0
COc1ccc(NS(=O)(=O)c2ccc(OC)c(OC)c2)cc1OC | 0 | 0 | 0 | 0 | 0 | 0
O=C(O)CCCC(=O)Nc1ccc(OCc2nc3ccccc3s2)cc1 | 0 | 0 | 0 | 0 | 57.4 | 0
CCOC(=O)C1CCCN(C(=O)CCCn2nnnc2CN2CCOCC2)C1 (stereo not drawn) | 0 | 0 | 0 | 0 | 0 | 0
COc1ccccc1NS(=O)(=O)c1ccc(NC(=O)c2[nH]nc(OC)c2[N+](=O)[O-])cc1 | ? | 0 | 0 | 0 | 0 | 0
CC1=C(C(N)=O)C(c2ccc(Cl)cc2Cl)n2ncnc2N1 (stereo not drawn) | 21777 | 0 | 0 | 0 | 0 | 0
O=C(CN1C(=O)CC(c2ccco2)Sc2ccccc21)NCc1ccc2c(c1)OCO2 (stereo not drawn) | 23277 | 0 | 0 | 0 | 0 | 0
O=S1(=O)N[C@@H](Cc2ccccc2)COc2cc(N3CCC[C@H]3CO)ccc21 | 0 | 0 | 0 | - | - | 0
SMILES | Autofluor counter | BoNT-A LC inh2 | BoNT-F LC inh | MazF activator | VHR inh abs | Anthrax LF prot
Clc1ccc(-n2ncc3c(NCc4ccccn4)ncnc32)cc1 | 19639 | 0 | 0 | 0 | 0 | 0
COc1ccc(N=C2C(=O)Nc3ccccc32)cc1 | 22766 | 0 | 0 | 0 | 0 | 0
O=[N+]([O-])c1ccc(S(=O)(=O)NN=C2CCCCC2)cc1 | 0 | 0 | 0 | 119 | - | 0
CCCCC(=O)N(C)c1c(C)nc2ccc(C(=O)Nc3cccc(OC)c3)cn12 | 0 | 0 | 0 | - | - | 0
CCc1nc(SCC(=O)Nc2ccc(Br)cn2)n[nH]1 | 0 | 0 | 0 | - | 0 | 0
CS(=O)(=O)N(CC(=O)N1CCN(c2ccccc2F)CC1)C1CCCCC1 | 0 | 0 | 0 | 0 | 0 | 0
Cc1ccc(NC(=O)C2CCN(C(=O)NCc3ccccc3)CC2)cc1C | 0 | 0 | 0 | 0 | 0 | 0
O=C(CNC(=O)c1ccccc1F)OCn1nnc2ccccc2c1=O | 0 | 0 | 0 | 0 | - | 0
O=C(Nc1cccnc1)c1ccccc1-c1nc(-c2ccccc2F)no1 | 21936 | 0 | 0 | 0 | 0 | 0
CCOc1cc(-c2nnn(CC(=O)N3CCCCC3)n2)ccc1OC | 0 | 0 | 0 | 0 | 0 | 0
